PubChem BioAssay (Tox21)
Results filed as inconclusive are left out. Activity calls are given as the source filed them. The call rests on the fitted dose curve; in most records, active means well fitted activation curve with a large enough effect in the repeat runs; inconclusive means weak or mixed curves; inactive means flat fitted curve, though single readings scatter.

test: Caspase-3/7 induction in HepG2 cells by small molecules, qHTS assay (AID 1346978); conditions: HepG2 caspase-3/7 activation, Caspase-Glo luminescence, 17 h; series mostly up to 92.4 µM; caspase activation: at the top concentration; further: nearly all actives have a fitted effect of over 15% in size
Source text: National Center for Advancing Translational Sciences [NCATS] NIH Chemical Genomics Center [NCGC] U.S. Environmental Protection Agency [EPA] National Institutes of Environmental Health Sciences [NIEHS] National Toxicology Program [NTP] Assay overview: Apoptosis is a process of programmed cell death and plays a central role in the development of multicellular organisms. It is a highly regulated process and induces cell death by activating caspases, which are the members of cysteine aspartic acid-specific protease (caspase) family. Caspases involved in apoptosis are classified by their mechanism of action as initiator caspases (caspase-2, -8, -9 and -10) and executioner caspases (caspase-3, -6, and -7). Inhibition of apoptosis results in number of cancers, autoimmune diseases, inflammatory diseases and viral infection. To identify small molecule compounds that induce apoptosis, a homogeneous, luminescent Caspase-Glo 3/7 assay was used. Wild type HepG2 cells were used to screen Tox21 libraries for identifying caspase-3/7 activity inducers.
Assay Protocol Summary: HepG2 cells were dispensed at 2,000 per well in 5uL of culture medium into white solid bottom 1536-well plates (Corning Life Sciences, Corning, NY) using a Multidrop Combi (Thermo Scientific, Waltham, MA) dispenser. The assay plates were incubated at 37 C and 5% CO2 for 5hr, and then 23nL of compounds dissolved in DMSO and positive control were transferred using a Pintool station (Wako, San Diego, CA). The assay plates were incubated at 37C and 5% CO2 for 17hr. For caspase-3/7 activity read, 4uL of Caspase-Glo 3/7 reagent (Promega Corporation, Madison, WI) was added to each well of the assay plates using Flying Reagent Dispenser (FRD, Aurora Discovery, San Diego, CA) and incubated the assay plates at room temperature for 30min. The luminescence signal was quantified using a ViewLux plate reader (Perkin Elmer, Shelton, CT).
On the % scale 0 is the no-effect control and ±100 the full control effect.

Row | SMILES | caspase activation
1 | Cc1ccc(S(=O)(=O)NC(=O)NN2CC3CCCC3C2)cc1 (stereo not given) | 0.851% [at 42.5 µM] (inactive)
2 | O=C(O)/C=C(\CC(=O)O)C(=O)O | 0.697% [at 42.5 µM] (inactive)
3 | Clc1ccc2c(c1)Nc1ccccc1S2 | -6.77% [at 42.5 µM] (inactive)
4 | C[C@@H](CN1CC(=O)NC(=O)C1)N1CC(=O)NC(=O)C1 | 2.4% [at 42.5 µM] (inactive)
5 | CCC(C)c1nccnc1OC (stereo not given) | -3.95% (inactive)
6 | CCN1CCN(C(=O)N[C@@H](C(=O)N[C@@H]2C(=O)N3[C@@H]2SC(C)(C)[C@H]3C(=O)O)c2ccccc2)C(=O)C1=O | 0.885% [at 42.5 µM] (inactive)
7 | O=c1c(O)c(O)c1=O | -0.187% (inactive)
8 | COC(=O)c1c(C)cc(O)c(C)c1O | 1.56% (inactive)
9 | CC(C)(C)C(=O)CC(=O)C(C)(C)C | 2.39% (inactive)
10 | Cc1ccc(NC(N)=O)cc1 | -2.14% (inactive)
11 | C[Si](C)(C)O[Si](O)(O)O | -1.19% (inactive)
12 | C=CCN(CC=C)CC=C | 0.0522% (inactive)
13 | O=C1CCCc2c(O)cccc21 | 0.979% [at 42.5 µM] (inactive)
14 | C[n+]1ccccc1/C=N/O | 0.0561% [at 42.5 µM] (inactive)
15 | CC(=O)c1ccc(O)c(C(N)=O)c1 | 1.25% [at 42.5 µM] (inactive)
16 | CCCCCCCCC1CO1 (stereo not given) | -11.6% (inactive)
17 | C[C@H]1COc2c(C3(N)CC3)c(F)cc3c(=O)c(C(=O)O)cn1c23 | 0.583% [at 42.5 µM] (inactive)
18 | Cc1ccc(OC(=O)CC(C)C)cc1 | 0.484% (inactive)
19 | CC(C)C(C)C | 1.03% (inactive)
20 | C=C(C)C(=O)OCCOC1CC2CC1C1C=CCC21 (stereo not given) | 0.583% (inactive)

Row | SMILES | caspase activation
21 | C/C=C(\C)C=O | 2.29% (inactive)
22 | CCNC(=O)C(C)OC(=O)Nc1ccccc1 (stereo not given) | -0.213% (inactive)
23 | O=C1CC2(CCCC2)CC(=O)N1CCNCC1COc2ccccc2O1 (stereo not given) | 0.113% [at 42.5 µM] (inactive)
24 | CCCC(C)C(O)CC (stereo not given) | -0.815% (inactive)
25 | C[C@@H]1CCC[C@H](C)N1CCCC(O)(c1ccccc1)c1ccccn1 (stereo not given in full) | 1.82% [at 42.5 µM] (inactive)
26 | CC(CN1CC(=O)NC(=O)C1)N1CC(=O)NC(=O)C1 (stereo not given) | 3.3% (inactive)
27 | O=Cc1ccc(C(=O)O)cc1 | 3.06% (inactive)
28 | CCC(C)SSC(C)CC (stereo not given) | 0.0257% (inactive)
29 | COc1ccccc1N1CCN(CC(O)COc2cc(OC)c(OC)c(OC)c2)CC1 (stereo not given) | -0.12% [at 42.5 µM] (inactive)
30 | CC[C@@]1(c2ccccc2)NC(=O)N(C)C1=O | 1.8% [at 42.5 µM] (inactive)
31 | CCOCCOCCOC(C)=O | 0.187% (inactive)
32 | c1coc(Cn2cccc2)c1 | 0.113% (inactive)
33 | O=S(=O)(O)c1ccc(Cl)cc1 | -0.15% (inactive)
34 | CCCOc1ccc(C(=O)OCCN(CC)CC)cc1N | -0.355% [at 42.5 µM] (inactive)
35 | CN(C)CCc1c[nH]c2ccc(CS(=O)(=O)N3CCCC3)cc12 | 0.292% [at 42.5 µM] (inactive)
36 | CCCCC(O)/C=C(C)/C=C/C=C/C(=O)N1CCCC1=O (stereo not given) | 2.11% [at 42.5 µM] (inactive)
37 | COc1cc2nc(N3CCN(C(=O)C4CCCO4)CC3)nc(N)c2cc1OC (stereo not given) | -10.6% [at 42.5 µM] (inactive)
38 | CCN1CCN(C(=O)N[C@@H](C(=O)N[C@@H]2C(=O)N3C(C(=O)O)=C(CSc4nnnn4C)CS[C@H]23)c2ccc(O)cc2)C(=O)C1=O | 1.33% [at 42.5 µM] (inactive)
39 | CC(C)(C)c1ccc(C(=O)CCCCl)cc1 | -1.53% [at 42.5 µM] (inactive)
40 | C[C@]12C=CC(=O)C=C1[C@@H](F)C[C@@H]1[C@@H]2[C@@H](O)C[C@@]2(C)[C@H]1CC[C@]2(O)C(=O)CO | -1.74% [at 42.5 µM] (inactive)
